# Measured values: the supplement of paper PMC8728848
# This excerpt belongs to a sample that is enriched for the strongest signals.
# B1: Strep tagII-anxA1 (Homo sapiens), P04083 (protein)
# chain: MAMVSEFLKQAWFIENEEQEYVQTVKSSKGGPGSAVSPYPTFNPSSDVAALHKAIMVKGVDEATIIDILTKRNNAQRQQIKAAYLQETGKPLDETLKKALTGHLEEVVLALLKTPAQFDADELRAAMKGLGTDEDTLIEILASRTNKEIRDINRVYREELKRDLAKDITSDTSGDFRNALLSLAKGDRSEDFGVNEDLADSDARALYEAGERRKGTDVNVFNTILTTRSYPQLRRVFQKYTKYSKHDMNKVLDLELKGDIEKCLTAIVKCATSKPAFFAEKLHQAMKGVGTRHKALIRIMVSRSEIDMNDIKAFYQKMYGISLCQAILDETKGDYEKILVALCGGN
# Experiments:
# Experiment in all cases: glycan array binding signal (z-score within array); higher = stronger binding
# Settings in all cases: glycan notation: IUPAC condensed, linker removed
# [1] = target: Man(a1-2)Man(a1-3)Man
# How it was run: (§1)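 Columns mapping to the same glycan were averaged after glycan names were converted to IUPAC-condensed notation. The data come from 3228 arrays in the Consortium for Functional Glycomics database, limited to those with an available protein sequence. Binding is reported as a within-array Z-score averaged across arrays of one protein sequence and across linkers.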
# [2] = target: Neu5Ac(a2-3)Gal(b1-3)GalNAc(b1-4)[Neu5Ac(a2-3)]Gal(b1-4)Glc
# How it was run: as §1
# [3] = target: Neu5Ac(a2-3)Gal(b1-3)[Fuc(a1-4)]GlcNAc
# How it was run: as §1
# [4] = target: Neu5Ac(a2-3)Gal(b1-3)[Neu5Ac(a2-3)Gal(b1-4)]GlcNAc
# How it was run: as §1
# [5] = target: Neu5Ac(a2-3)Gal(b1-4)GlcNAc
# How it was run: as §1
# [6] = target: Neu5Ac(a2-3)Gal(b1-4)GlcNAc(b1-2)Man(a1-3)[GlcNAc(b1-2)Man(b1-4)GlcNAc(b1-2)Man(a1-6)]Man(b1-4)GlcNAc(b1-4)GlcNAc
# How it was run: as §1
# [7] = target: Neu5Ac(a2-3)Gal(b1-4)[Fuc(a1-3)]GlcNAc6S
# How it was run: as §1
# [8] = target: Neu5Ac(a2-3)Gal6S(b1-4)GlcNAc
# How it was run: as §1
# [9] = target: Neu5Ac(a2-3)[GalNAc(b1-4)]Gal(b1-4)GlcNAc(b1-3)GalNAc
# How it was run: as §1
# [10] = target: Neu5Ac(a2-6)Gal(b1-4)Glc
# How it was run: as §1
# [11] = target: Neu5Ac(a2-6)Gal(b1-4)GlcNAc(b1-2)Man(a1-3)[GlcNAc(b1-2)Man(a1-6)]Man(b1-4)GlcNAc(b1-4)GlcNAc
# How it was run: as §1
# [12] = target: Neu5Ac(a2-6)Gal(b1-4)GlcNAc(b1-3)Gal(b1-4)GlcNAc(b1-3)Gal(b1-4)GlcNAc
# How it was run: as §1
# [13] = target: Neu5Ac(a2-6)GlcNAc(b1-4)GlcNAc
# How it was run: as §1
# [14] = target: Neu5Ac(a2-8)Neu5Ac(a2-8)Neu5Ac
# How it was run: as §1
# [15] = target: Neu5Ac(b2-6)GalNAc
# How it was run: as §1
# [16] = target: Neu5Gc(b2-6)Gal(b1-4)GlcNAc
# How it was run: as §1
binder,measurement,setting,value
B1,glycan array binding signal (z-score),[1],-0.123
same,glycan array binding signal (z-score),[2],-0.502
same,glycan array binding signal (z-score),[3],-0.529
same,glycan array binding signal (z-score),[4],-0.763
same,glycan array binding signal (z-score),[5],-0.209
same,glycan array binding signal (z-score),[6],-0.74
same,glycan array binding signal (z-score),[7],-0.736
same,glycan array binding signal (z-score),[8],-0.312
same,glycan array binding signal (z-score),[9],-0.294
same,glycan array binding signal (z-score),[10],0.446
same,glycan array binding signal (z-score),[11],-0.496
same,glycan array binding signal (z-score),[12],0.122
same,glycan array binding signal (z-score),[13],-0.032
same,glycan array binding signal (z-score),[14],-0.49
same,glycan array binding signal (z-score),[15],-0.503
same,glycan array binding signal (z-score),[16],-0.654
